# Only some compounds are listed: those with a hit (about 5.8% of all), similar ones and a draw of the others.
# KB-3-1 tox – KB-3-1 parental cell cytotoxicity; KB-3-1 viability, CellTiter-Glo ATP luminescence, 72 h; Potency, µM (series often up to 46.1 µM), most hits filed as cytotoxic; hit rate 1.4% among 400,000; note: % is set by controls: 0 for no effect and ±100 for the full control effect; nearly all actives have a fitted effect of over 60% in size
#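 Using CellTiter-Glo luminescence, growth of non-resistant KB-3-1 adenocarcinoma cells is assessed 72 h after pin-tool compound addition at 37 °C. Normalized responses across the concentration series yield fitted curves.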
# MCF10A rerep – inducers of DNA re-replication in MCF 10A breast cells; MCF 10A DNA re-replication, Hoechst nuclear intensity, 48 h; hit rate 2.9% among 350,000; Potency, µM (top dose mostly 46.1 µM), inactives show top-dose activity, positive = re-replication, most hits filed as activators; note: % of control where 0% means no effect; nearly all actives have a fitted effect of over 50% in size
# SW480 rereplic – inducers of DNA re-replication in SW480 colon cancer cells; hit rate 1.8% among 340,000; SW480 DNA re-replication, Hoechst DNA content imaging, 48 h; Potency, µM (doses to about 46.1 µM), inactives show top-dose re-replication activation, actives largely listed as activators; note: % of control where 0% means no effect; nearly all actives have a fitted effect of over 55% in size
#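 Compounds, transferred as 23 nL by pin tool, were incubated with cells for 48 hr; DNA content per nucleus was then quantified by Hoechst staining and fluorescence plate imaging.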
# PINK1 modulator – PINK1 expression modulation. PINK1 immunofluorescence, high-content cytometry, 24 h. AID 624263. hit rate 0.2% among 410,000. Potency, µM (doses to about 76.6 µM), for the others: at the highest dose activation (PINK1 increase), usual class: activators; active = well fitted activation curve with a large enough effect; inconclusive = small, poorly fitted or top-dose-only effect; cell line not stated here; note: % of control where 0% means no effect; nearly all actives have a fitted effect of over 65% in size
#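 A stable cell line was treated with compounds at 5 concentrations for 24 hours, with CCCP as control. PINK1 levels and mitochondrial localization were measured by immunofluorescence with mitochondrial, cell and nuclear markers after fixation, read by laser-scanning cytometry.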
# KB-V1 cytotox – KB-V1 MDR subline cytotoxicity; KB-V1 MDR cells viability, CellTiter-Glo, 72 h; Potency, µM (titrated, usually from 46.1 µM), usual class: cytotoxic; hit rate 3.4% among 400,000; note: % is set by controls: 0 for no effect and ±100 for the full control effect; nearly all actives have a fitted effect of over 60% in size
#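 Drug-selected KB-V1 cells, grown in DMEM lacking phenol red with 10% FBS, receive compound titrations; after three days at 37 degrees C, surviving cell ATP is quantified by CellTiter-Glo luminescence and responses normalized and curve-fitted.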
# ALOX12 inh – ALOX12 (human) lipoxygenase inhibition; purified 12hLO, xylenol orange hydroperoxide absorbance; P18054; hit rate 1.1% among 580,000; Potency, µM (doses to about 108 µM), for inactives: top-dose activity change, negative = inhibition, actives largely listed as inhibitors; AID 1671190; note: % is set by controls: 0 for no effect and ±100 for the full control effect
# Target sequence (P18054 whole entry, looked up): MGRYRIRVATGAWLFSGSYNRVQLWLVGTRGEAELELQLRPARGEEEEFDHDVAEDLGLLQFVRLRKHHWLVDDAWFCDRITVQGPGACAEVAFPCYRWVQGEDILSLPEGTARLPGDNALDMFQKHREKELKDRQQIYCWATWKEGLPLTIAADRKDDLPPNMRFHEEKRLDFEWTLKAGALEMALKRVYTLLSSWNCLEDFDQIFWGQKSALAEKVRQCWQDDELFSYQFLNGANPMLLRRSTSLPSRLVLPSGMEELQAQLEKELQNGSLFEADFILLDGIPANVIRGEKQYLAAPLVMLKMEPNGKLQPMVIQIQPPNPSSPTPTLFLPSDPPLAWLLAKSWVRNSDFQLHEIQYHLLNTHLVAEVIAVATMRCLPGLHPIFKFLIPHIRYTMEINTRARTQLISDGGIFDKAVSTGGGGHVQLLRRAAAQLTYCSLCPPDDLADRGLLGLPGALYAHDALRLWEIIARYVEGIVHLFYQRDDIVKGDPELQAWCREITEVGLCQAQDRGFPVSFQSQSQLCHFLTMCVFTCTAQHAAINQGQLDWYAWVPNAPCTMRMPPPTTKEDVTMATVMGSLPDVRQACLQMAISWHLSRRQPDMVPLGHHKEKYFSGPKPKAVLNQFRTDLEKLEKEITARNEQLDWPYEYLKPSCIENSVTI
#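 Purified human 12hLO at 150 nM in 25 mM Hepes, 0.01% Triton X-100, pH 7.0, preincubated 15 min at room temperature with compound. Reaction started with 40 uM arachidonic acid, 30 min at room temperature. Hydroperoxide measured by Fe-xylenol orange, 573/405 nm absorbance ratio.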
# * hit, by the source's call; i = inactive; ? = inconclusive; / = not tested or not shown; [ ] = dose if it differs, or a comment. Unless noted, calls come from the whole dose curve; as a rule, active = well fitted curve in the direction sought with a large enough effect; inconclusive = small, poorly fitted or top-dose-only effect, or another doubt; inactive = no such curve, though single readings can be large; an effect the other way counts as inactive or inconclusive. Potency is the fitted concentration of half-maximal effect.
SMILES,KB-3-1 tox,MCF10A rerep,SW480 rereplic,PINK1 modulator,KB-V1 cytotox,ALOX12 inh
COc1ccc(-c2nc(-c3ccccc3)nc3c2CN(C(=O)Cc2ccccn2)CC3)cc1,/,/,/,/,/,-5.5%
COc1cc(/C=N/NC(=O)c2cc3c(ccc4ccccc43)o2)cc(OC)c1O,/,/,/,/,/,2.2%
O=C(Nc1ccncc1)c1ccc(NS(=O)(=O)c2cccc(F)c2)cc1,?,?,-5.9%,3.5%,?,14.5%
COCCn1ccc2c(OCC(=O)Nc3cc(OC)ccc3OC)cccc2c1=O,i,?,9.6%,-2.7%,?,15.6%
CCN(CC)C1Oc2cc3c(cc2C(c2cc(OC)c(OC)c(OC)c2)C1C)OCO3 (stereo unspecified),1.16µM*,1.46µM*,?,5.2%,?,-0.8%
COc1ccccc1N1CCN(C(=O)c2cc3cn(C4CCCC4)cc3s2)CC1,/,/,/,/,/,5.1%
Cc1ccc(CN(C)C(=O)Cn2c(=O)c3c(ncn3C3CCCC3)n(Cc3ccccc3)c2=O)o1,/,/,/,/,/,-0.2%
Cc1ccccc1NC(=O)Cn1nnc2sc3c(c2c1=O)CC(C)(C)OC3,i,3.8%,1.9%,1.7%,i,100.0%
COCCCN(Cc1ccco1)C(=O)c1cc2c(s1)-c1ccccc1OC2,?,/,/,4.4%,10.3µM*,?
C[C@@H](CN(C)C)CN1c2ccccc2Sc2ccccc21,/,-3.0%[20.6 µM],-10.4%[20.6 µM],/,/,-24.6%[22.9 µM]
COc1ccccc1CC(=O)N(Cc1nc(-c2ccc(C)cc2)no1)C1CCCCC1,/,/,/,/,/,-28.7%
COc1ccc(C2CC(c3ccccc3)=NN2C(=O)COC(=O)c2cccc(S(=O)(=O)N(C)C)c2)cc1 (stereo unspecified),i,-1.2%,-1.2%,2.3%,3.66µM*,-12.3%
COc1ccc(OC)c(C2CC(c3ccccc3)=NN2C(=S)Nc2ccccc2)c1 (stereo unspecified),i,4.11µM*,4.61µM*,5.2%,i,29.8%
CC(C)CCOC(=O)/C(=C/c1ccco1)NC(=O)/C=C/c1ccccc1,i,-0.2%,-9.5%,/,i,39.8µM*
Cc1cc(SCC(=O)c2cccs2)n2nc(C)c(-c3ccccc3)c2n1,i,?,?,3.0%,20.6µM*,-8.7%
O=C(O)C(Cc1c[nH]c2ccccc12)NS(=O)(=O)c1ccc(Cl)c(C(F)(F)F)c1 (stereo unspecified),i,10.0%,-2.3%,2.7%,i,39.8µM*
O=C1NCc2ccccc2CC12CCCN2Cc1cc(F)ccc1F (stereo unspecified),/,/,/,/,/,14.4%[6.33 µM]
CC(C)(C)NC(=O)C(c1cccs1)N(C(=O)c1csnn1)c1cccc(F)c1 (stereo unspecified),i,-12.0%,?,0.5%,i,-2.5%
CCOC(=O)C(O)C1CCc2c([nH]c3ccc(C)cc23)C1=O (stereo unspecified),?,?,?,-2.0%,18.4µM*,0.7%
CS(=O)(=O)c1ccccc1C(=O)Nc1ccc(-c2nc3ccccc3[nH]2)cc1,i,-4.0%,6.4%,2.0%,i,-23.3%
COc1cc(NS(=O)(=O)c2ccc(NC(=O)COc3ccc(C)cc3)cc2)nc(OC)n1,i,-2.3%,-9.5%,1.3%,i,-10.2%
CC[n+]1ccc(/C=C/c2c[nH]c3ccccc23)cc1,1.84µM*,?,?,25.1µM*,i,?
N#Cc1ccc(CS(=O)(=O)Cc2cccc(F)c2)cc1,/,/,/,/,/,-26.3%
CN(CCC#N)C(=O)COC(=O)c1c2c(nc3ccccc13)/C(=C\c1ccco1)CC2,i,?,4.11µM*,6.6%,i,-28.1%
CN=C1S/C(=C/c2cn(CC(=O)OC)c3ccccc23)C(=O)N1C,i,0.7%,3.4%,3.2%,i,28.2µM*
SMILES,KB-3-1 tox,MCF10A rerep,SW480 rereplic,PINK1 modulator,KB-V1 cytotox,ALOX12 inh
COc1ccc(N2CCN(C(=O)Cc3ccc(Br)cc3)CC2)cc1,i,7.8%,-8.1%,-0.6%,20.6µM*,-25.7%
Cc1ccc(OCCC(=O)N2CCN(c3ccc(O)cc3)CC2)cc1,?,?,7.31µM*,1.9%,i,?
COc1cccc(-c2ccnc(-c3nnc(C)n3Cc3ccccc3)c2)c1,/,/,/,/,/,1.5%[176 µM]
Cc1ccc(-c2nc3cccnc3o2)cc1NC(=O)COc1ccc(Cl)cc1C,i,26.9%,-1.2%,16.4%,?,0.0%
O=C(Nc1cccc(-c2cnc3ccccc3n2)c1)c1cccc(NC(=O)c2ccco2)c1,?,14.6µM*,3.4%,-0.6%[38.3 µM],?,0.0%
COc1ccc2c(c1)C(=O)N1[C@H]3c4cc(OC)ccc4OC[C@@H]3[C@H](c3ccccc3)[C@]1(C)C(=O)N2,i,?,?,4.3%,i,-17.9%
N#CC1=C(N)Oc2c(ccc3ccccc23)C1c1ccc2c(c1)OCO2 (stereo unspecified),/,/,/,/,/,1.0%
Cn1cnc2nc(Cl)nc(Cl)c21,3.26µM*,7.31µM*,1.3µM*,2.6%,3.66µM*,?
CCCCc1cc(=O)oc2c(C)c(OCC)ccc12,/,/,/,/,/,-10.3%
Cc1ccc(NCc2ccc(O)c3ncccc23)cc1C,?,?,25.8%,?,i,?
CCCCCCOC(=O)c1ccccc1,/,/,/,/,/,3.1%[176 µM]
CCC1(C)Cc2c(sc3nnn(CC(=O)Nc4ccccc4)c(=O)c23)CO1 (stereo unspecified),i,-2.6%,2.1%,8.5%[38.3 µM],7.31µM*,-7.7%
O=C1C=C(N2CCOCC2)c2cccc3cccc1c23,i,/,/,1.0%,?,?
COc1ccc(-c2cn[nH]c2-c2ccc(OCc3ccccc3)cc2O)cc1,i,13µM*,?,-1.9%,i,?
Cc1ccc(C(=O)N2C(C(=O)NCC(C)C)COC23CCN(C(=O)c2cccc(Cl)c2)CC3)cc1 (stereo unspecified),/,/,/,/,/,23.0%
COc1cc(C2CC(=O)c3cnc(N4CCN(CCO)CC4)nc3C2)cc(OC)c1OC (stereo unspecified),i,/,/,16.2%,?,-10.3%
CC(C)c1ccccc1NC(=S)NCCCn1ccnc1,i,0.731µM*,-51.8%,-0.5%,i,-1.8%
COc1cc2c(cc1NS(=O)(=O)N1CCCCC1)oc1ccccc12,i,10µM*,?,12.7%[38.3 µM],i,15.1%
COc1ccc(/C=C2\SC(=O)N(CCNC(=O)C3CCN(S(=O)(=O)c4cccs4)CC3)C2=O)cc1,i,-7.0%,-15.1%,4.6%,14.6µM*,-13.8%
Cc1noc(CSc2nnc(Nc3ccc(C(C)C)cc3)s2)n1,/,/,/,/,/,8.9%
O=C1C=C(NCc2ccncc2)CC(c2ccccc2)C1 (stereo unspecified),i,3.2%,0.1%,2.2%,i,0.0%
